Molecules are shown by their SMILES. Calls of active or inactive are those of the source.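 How the source made its calls, unless noted: active means compound raises GLP1 secretion from the human gut endocrine cells, with no numeric limit stated; inactive means the rest.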

Experiment [1] is described as follows: stimulators of nuclear beta-catenin in C2C12, primary screen, imaging, WNT3A-conditioned medium, mouse C2C12, NPC library (AID 1117326; in the data active means nuclear beta-catenin stimulation mostly above about 4.2%, no sharp cut-off; inactive means mostly below about 10%; further: reference of the scale not given here). Particulars: stronger effect = higher value.
The nature of experiment [2]: stimulators of insulin release from INS-1E, primary screen, cell-based, 5 mM glucose, NPC library (AID 1117329;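 active means compound raises insulin release from rat beta cells at 5 mM glucose, no numeric limit stated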; further: reference of the scale not given here). The settings on record: rat INS-1E insulin secretion, at 10 µM, stronger effect = higher value.
A short description of experiment [3]: growth inhibition of GSK3B-pretreated HCT116 cells – cell-based, CellTiter-Glo, 0.2 to 20 µM (AID 1117336;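 active means compounds lowering colon cancer cell viability after pretreatment blocking the GSK3B kinase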). Particulars: HCT116 viability after GSK3B inhibitor, at 20 µM, stronger effect = higher value. (Cellular ATP, detected with luciferase, serves as a proxy for viable cell number.)
A short description of experiment [4]: inhibition of endothelial tube formation, primary screen, imaging, VEGF stimulated, CD31 staining, tube area, NPC library (AID 1117340;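 active means compound that reduces growth-factor-driven endothelial tube area in a mixed cell culture, no cutoff stated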). The settings on record: VEGF-stimulated ADSC/ECFC co-culture, at 10 µM, stronger effect = higher value.
The nature of experiment [5]: glucagon-like peptide 1 release enhancers, primary assay, NCI-H716 cell line, NPC library (AID 1117341). Further: reference of the scale not given here. Particulars: NCI-H716 cells, at 10 µM, stronger effect = higher value.
Experiment [6] in a line: HCT116 colon cancer cell growth inhibition, primary screen, CellTiter-Glo luminescence, NPC library (AID 1117342;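 active means compounds that lower survival of HCT116 colon cancer cells in the luminescence readout, no numeric limit stated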). The settings on record: at 20 µM (top of the series).
The nature of experiment [7]: CellTiter-Glo luminescent readout of SW480 viability loss, NPC library primary (AID 1117343;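 active means compounds that lower viability of the colon cancer cells in the luminescence readout, with no numeric limit stated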). Particulars: CellTiter-Glo luminescence; at 20 µM (top of the series).
A short description of experiment [8]: decreased DLD-1 cellular survival, CellTiter-Glo luminescent readout, NPC compound collection, primary HTS (AID 1117346;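 active means compounds that lower survival of DLD-1 colon cancer cells in the luminescence readout, no cutoff given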). The settings on record: DLD-1 viability, CellTiter-Glo luminescence; at 20 µM (top of the series).

Consider `CN(C)[C@@H]1C(=O)C(C(=O)NCN2CCCC2)=C(O)[C@@]2(O)C(=O)C3=C(O)c4c(O)cccc4[C@@](C)(O)C3C[C@@H]12` (stereo partly drawn), for which the nuclear beta-catenin stimulation in experiment [1] (at 10 µM) is 3.5% (inactive); in experiment [1] (stimulation, at 2 µM), 3.1%. Also, the insulin secretion stimulation in experiment [2] was 2.3% (inactive). Further, the viability decrease in experiment [3] is -20.7% (inactive). In experiment [4], the tube area decrease was -7.9% (inactive). For the same molecule, the GLP1 secretion stimulation in experiment [5] was 25.3% (active). Also, the inhibition of viability in experiment [6] is 3.4% (inactive). Moreover, the values for the viability decrease (inhibition) in experiment [7] and in experiment [8] were -73.8% (inactive) and 2.6% (inactive), respectively.

Regarding `COc1ccc(CCC(C)=O)cc1`, the nuclear beta-catenin stimulation in experiment [1] (at 10 µM) was 0.1% (inactive); in experiment [1] (stimulation, at 2 µM), 2.7%. In experiment [2], the insulin secretion stimulation was 0.3% (inactive). The viability decrease in experiment [3] is -3.4% (inactive). Also, in experiment [4], the tube area decrease was -21% (inactive). Further, the GLP1 secretion stimulation in experiment [5] was -3.2% (inactive). In addition, the inhibition of viability in experiment [6] was -0.8% (inactive). For the same molecule, the viability decrease (inhibition) in experiment [7] is -0.7% (inactive); in experiment [8], -19.4% (inactive).

As for `CN(C)CCN1CCN(c2cccc(Cl)c2)C1=O`, the nuclear beta-catenin stimulation in experiment [1] (at 10 µM) is 0.8% (inactive); in experiment [1] (stimulation, at 2 µM), 0.1%. Moreover, the insulin secretion stimulation in experiment [2] is 2.6% (inactive). The viability decrease in experiment [3] was 10.9% (inactive). For the same molecule, in experiment [4], the tube area decrease is 8% (inactive). Moreover, the GLP1 secretion stimulation in experiment [5] was 4% (inactive). Also, the inhibition of viability in experiment [6] is 50% (active). The viability decrease (inhibition) was 7.4% (inactive) in experiment [7] and -1.8% (inactive) in experiment [8].

For `COC(=O)c1cc(S(C)(=O)=O)ccc1OC`, the nuclear beta-catenin stimulation in experiment [1] (at 10 µM) is 1% (inactive); in experiment [1] (stimulation, at 2 µM), 3.6%. Besides, the insulin secretion stimulation in experiment [2] is 2% (inactive). Also, the viability decrease in experiment [3] was -2.3% (inactive). Moreover, the tube area decrease in experiment [4] is -4.1% (inactive). In experiment [5], the GLP1 secretion stimulation is -1.3% (inactive). The inhibition of viability in experiment [6] was 6.4% (inactive). In addition, the viability decrease (inhibition) in experiment [7] is -3.4% (inactive); in experiment [8] it was -1.9% (inactive).

For `Cc1ccc(S(=O)(=O)NC(=O)NC2CCCCC2)cc1`, the nuclear beta-catenin stimulation is 0.6% (inactive) in experiment [1] (at 10 µM) and 0.3% in experiment [1] (stimulation, at 2 µM). The insulin secretion stimulation in experiment [2] is 26.7% (active). Also, in experiment [3], the viability decrease was -13% (inactive). Moreover, the tube area decrease in experiment [4] was -13.1% (inactive). Besides, in experiment [5], the GLP1 secretion stimulation is -5.7% (inactive). Besides, in experiment [6], the inhibition of viability is 0.6% (inactive). Also, the results for the viability decrease (inhibition) in experiment [7] and in experiment [8] were 17.6% (inactive) and -1.8% (inactive), respectively.

For `NCCNc1cccc2ccccc12`, the nuclear beta-catenin stimulation is 1.9% (inactive) in experiment [1] (at 10 µM) and 1.1% in experiment [1] (stimulation, at 2 µM). Also, in experiment [2], the insulin secretion stimulation was 1.9% (inactive). For the same molecule, in experiment [3], the viability decrease was -5.55% (inactive). In experiment [4], the tube area decrease was -35.7% (inactive). For the same molecule, the GLP1 secretion stimulation in experiment [5] is 0.6% (inactive). For the same molecule, the inhibition of viability in experiment [6] was 17.2% (inactive). The viability decrease (inhibition) is 51.5% (active) in experiment [7] and 7.9% (inactive) in experiment [8].

For the molecule `C[C@@H](CN(C)C)CN1c2ccccc2Sc2ccccc21`, the nuclear beta-catenin stimulation in experiment [1] (at 10 µM) is 3% (inactive); in experiment [1] (stimulation, at 2 µM) it was -0.4%. Moreover, the insulin secretion stimulation in experiment [2] was 15.1% (active). Besides, the viability decrease in experiment [3] was -61.3% (inactive). The tube area decrease in experiment [4] is 0.6% (inactive). The GLP1 secretion stimulation in experiment [5] is 10.3% (inactive). Also, the inhibition of viability in experiment [6] was 45.3% (inactive). Besides, the viability decrease (inhibition) is 103% (active) in experiment [7] and 48.3% (inactive) in experiment [8].

Consider `CCN(CC)C(=O)[C@]1(c2ccccc2)C[C@H]1CN`, for which the nuclear beta-catenin stimulation in experiment [1] (at 10 µM) is -2.4% (inactive); in experiment [1] (stimulation, at 2 µM), -0.9%. The insulin secretion stimulation in experiment [2] was 10.5% (inactive). In experiment [3], the viability decrease is -13.1% (inactive). For the same molecule, the tube area decrease in experiment [4] was -15.6% (inactive). Besides, the GLP1 secretion stimulation in experiment [5] is 3.7% (inactive). In addition, the inhibition of viability in experiment [6] was -3.6% (inactive). Moreover, the viability decrease (inhibition) was 7% (inactive) in experiment [7] and 3.4% (inactive) in experiment [8].

As to `CCCc1ccc(C(=O)O)cc1`, the nuclear beta-catenin stimulation in experiment [1] (at 10 µM) is -2% (inactive); in experiment [1] (stimulation, at 2 µM), 2.4%. For the same molecule, the insulin secretion stimulation in experiment [2] was 0.6% (inactive). Further, the viability decrease in experiment [3] is -19.9% (inactive). Moreover, the tube area decrease in experiment [4] is 0.8% (inactive). Also, the GLP1 secretion stimulation in experiment [5] is 1.1% (inactive). Further, in experiment [6], the inhibition of viability is 7.9% (inactive). Further, the viability decrease (inhibition) was 12.9% (inactive) in experiment [7] and 11.8% (inactive) in experiment [8].

On to `O=C(O)Cc1ccc2c(c1)C(=O)c1ccccc1CO2`, for which the nuclear beta-catenin stimulation in experiment [1] (at 10 µM) is 0.5% (inactive); in experiment [1] (stimulation, at 2 µM), 0.6%. The insulin secretion stimulation in experiment [2] is 0.2% (inactive). Also, the viability decrease in experiment [3] is -4.5% (inactive). For the same molecule, the tube area decrease in experiment [4] is -16.2% (inactive). Further, in experiment [5], the GLP1 secretion stimulation is 1.7% (inactive). In experiment [6], the inhibition of viability is -7.1% (inactive). Moreover, the results for the viability decrease (inhibition) in experiment [7] and in experiment [8] were -5.2% (inactive) and -10.1% (inactive), respectively.

Consider `CCCCCCCCCCCC(=O)[O][Sn]([CH2]CCC)([CH2]CCC)[O]C(=O)CCCCCCCCCCC`, for which the nuclear beta-catenin stimulation was 75.9% (active) in experiment [1] (at 10 µM) and 7.2% in experiment [1] (stimulation, at 2 µM). Further, the insulin secretion stimulation in experiment [2] was 0% (inactive). In addition, the viability decrease in experiment [3] was -72% (inactive). In experiment [4], the tube area decrease is 94.7% (active). In addition, in experiment [5], the GLP1 secretion stimulation was 49% (active). In experiment [6], the inhibition of viability was 5.07% (inactive). In addition, the viability decrease (inhibition) in experiment [7] is 133% (active); in experiment [8], 101% (active).

For `CC12CCC(C[N+](C)(CCC[N+](C)(C)C)C1)C2(C)C` (stereo not drawn), the nuclear beta-catenin stimulation in experiment [1] (at 10 µM) is -0.5% (inactive); in experiment [1] (stimulation, at 2 µM), 0%. Besides, in experiment [2], the insulin secretion stimulation is -2.5% (inactive). For the same molecule, the viability decrease in experiment [3] was -7.9% (inactive). The tube area decrease in experiment [4] is -11.3% (inactive). The GLP1 secretion stimulation in experiment [5] was -3.2% (inactive). Also, the inhibition of viability in experiment [6] is -7.3% (inactive). Further, the viability decrease (inhibition) was 7.3% (inactive) in experiment [7] and -4% (inactive) in experiment [8].

Take `CO/N=C(/C(=O)N[C@@H]1C(=O)N2C(C(=O)OCOC(=O)C(C)(C)C)=C(C)CS[C@H]12)c1csc(N)n1`: the nuclear beta-catenin stimulation in experiment [1] (at 10 µM) is 1% (inactive); in experiment [1] (stimulation, at 2 µM), -2%. Besides, the insulin secretion stimulation in experiment [2] was 5.9% (inactive). Besides, the viability decrease in experiment [3] was 7.7% (inactive). Besides, in experiment [4], the tube area decrease was -11.2% (inactive). For the same molecule, the GLP1 secretion stimulation in experiment [5] was -21% (inactive). In experiment [6], the inhibition of viability was 0.6% (inactive). In addition, the viability decrease (inhibition) in experiment [7] was 15% (inactive); in experiment [8], -8.3% (inactive).

`Nc1cc(C(F)(F)F)ccc1S`: the nuclear beta-catenin stimulation in experiment [1] (at 10 µM) is 0% (inactive); in experiment [1] (stimulation, at 2 µM) it was -0.9%. Further, the insulin secretion stimulation in experiment [2] was 4.4% (inactive). Moreover, the viability decrease in experiment [3] is 2.3% (inactive). The tube area decrease in experiment [4] is 44.8% (active). In addition, the GLP1 secretion stimulation in experiment [5] is 20.5% (active). For the same molecule, in experiment [6], the inhibition of viability was 16.7% (inactive). Moreover, the viability decrease (inhibition) in experiment [7] is -4.3% (inactive); in experiment [8], 20.8% (inactive).

In the case of `NS(=O)(=O)c1cc(C(=O)NN2C[C@H]3[C@H]4CCC(C4)[C@H]3C2)ccc1Cl`, the nuclear beta-catenin stimulation in experiment [1] (at 10 µM) is -1.3% (inactive); in experiment [1] (stimulation, at 2 µM), 2.2%. Further, the insulin secretion stimulation in experiment [2] is -3.6% (inactive). Besides, the viability decrease in experiment [3] is -4.2% (inactive). Further, in experiment [4], the tube area decrease is -14.3% (inactive). Moreover, the GLP1 secretion stimulation in experiment [5] is -0.6% (inactive). Also, the inhibition of viability in experiment [6] was 10.3% (inactive). Further, the viability decrease (inhibition) in experiment [7] is -2.9% (inactive); in experiment [8] it was -6.4% (inactive).

On to `CCOC(=O)[C@@H](N)CS`, for which the nuclear beta-catenin stimulation is -2% (inactive) in experiment [1] (at 10 µM) and -1% in experiment [1] (stimulation, at 2 µM). The insulin secretion stimulation in experiment [2] was 2.3% (inactive). Moreover, the viability decrease in experiment [3] is -17.1% (inactive). Also, in experiment [4], the tube area decrease was 2.3% (inactive). Besides, the GLP1 secretion stimulation in experiment [5] was 21% (active). Further, the inhibition of viability in experiment [6] was -5.6% (inactive). Also, the viability decrease (inhibition) in experiment [7] is 34.7% (inactive); in experiment [8], 4.2% (inactive).

As to `Cc1cc(CCCOc2c(C)cc(-c3noc(C(F)(F)F)n3)cc2C)on1`, the nuclear beta-catenin stimulation in experiment [1] (at 10 µM) is 9.7% (inactive); in experiment [1] (stimulation, at 2 µM) it was -3.5%. Also, in experiment [2], the insulin secretion stimulation was -0.2% (inactive). Also, the viability decrease in experiment [3] is 46.3% (inactive). In experiment [4], the tube area decrease was -0.1% (inactive). Also, in experiment [5], the GLP1 secretion stimulation was -4.1% (inactive). Moreover, the inhibition of viability in experiment [6] was 68.5% (active). Also, the viability decrease (inhibition) was 45.6% (inactive) in experiment [7] and 71.8% (active) in experiment [8].

The values are drawn from PubChem BioAssay.
